# In PubChem BioAssay (NCATS):
# Values joined by “and” are separate entries in the source; they are usually repeats but may differ in a detail not shown here. Equal entries are not always repeated. Records with an inconclusive call do not appear. Entries that show only a call come without a potency. Active and inactive are the calls of the source. Unless noted, calls follow the shape of the dose curve; as a rule, active = well fitted curve in the direction sought with a large enough effect; inconclusive = small, poorly fitted or top-dose-only effect, or another doubt; inactive = no such curve, though single readings can be large; an effect the other way counts as inactive or inconclusive.
# Columns and labels:
# [1] = P-glycoprotein substrates identified in KB-8-5-11 adenocarcinoma cell line, qHTS therapeutic library screen (AID 1346987); also: nearly all actives have a fitted effect of over 65% in size; also: potency is read from the fitted curve at half-maximal effect
# Method in brief: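 P-gp-mediated resistance screen: KB-8-5-11 cells treated 72 h with compounds in dose-response. CellTiter-Glo viability.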
# [2] = NS1 protein of Zika virus - qHTS assay to identify small molecule inhibitors in human HEK 293 cells (AID 1347053); also: nearly all actives have a fitted effect of over 55% in size; also: potency is read from the fitted curve at half-maximal effect
# Method in brief: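 Inhibition of NS1 expression was scored in HEK 293 cells given compound 1 h ahead of MR766 virus (MOI = 0.5). Following 24 h at 37 C, two anti-NS1 antibodies generated a TR-FRET signal, scaled between uninfected and infected controls.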
# [3] = qHTS of pediatric cancer cell lines to identify multiple opportunities for drug repurposing: Primary screen for TC32 cells (AID 1347089); also: nearly all actives have a fitted effect of over 60% in size; also: potency is read from the fitted curve at half-maximal effect
# Method in brief: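 Luminescent CellTiter-Glo read-out of metabolically active TC32 cells after 48 h compound exposure. Primary: MIPE 11-point, 0.78 nM–46 µM; NPC 8-point, 0.59 nM–46 µM. Confirmatory: 11-point dilutions.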
# [4] = target: T1, Tyrosine-protein phosphatase non-receptor type substrate 1 (Homo sapiens) + Leukocyte surface antigen CD47 (Homo sapiens) (UniProt P78324+Q08722); test: CD47-SIRPalpha protein protein interaction - LANCE assay qHTS validation (AID 1347057; active = well fitted curve in the direction sought with a large enough effect in the signal ratio, with a control signal flat, not every such curve was filed as active; the % refers to the signal ratio; also: series mostly up to about 38 µM)
# Method in brief: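 First, His-tagged CD47 and Eu-labelled anti-His antibody met the compound for 30 min; next, site-specifically biotinylated SIRPalpha was added for 30 min; finally streptavidin-APC was added before reading the TR-FRET ratio.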
# [5] = target: T1, Tyrosine-protein phosphatase non-receptor type substrate 1 (Homo sapiens) + Leukocyte surface antigen CD47 (Homo sapiens); test: CD47-SIRPalpha protein protein interaction - HTRF assay qHTS validation (AID 1347058; active = well fitted curve in the direction sought with a large enough effect in the signal ratio, not every such curve was filed as active; the % refers to the signal ratio; also: series mostly up to about 38 µM)
# Method in brief: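 TR-FRET read (Ch1/Ch2 ratio) of soluble extracellular CD47 and Avi-biotinylated SIRPalpha domains in PBS pH 7.4 with 0.05% IGEPAL; 7-point compound titration. Sequential 30 min room-temperature steps; non-biotinylated SIRPalpha as control inhibitor.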
# [6] = target: T1, Tyrosine-protein phosphatase non-receptor type substrate 1 (Homo sapiens) + Leukocyte surface antigen CD47 (Homo sapiens); test: CD47-SIRPalpha protein protein interaction - Alpha assay qHTS validation (AID 1347059);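 also: bead proximity luminescence from CD47 binding SIRPalpha after compound preincubation with SIRPalpha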
# Method in brief: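 Soluble extracellular domains: Avi-tag biotinylated SIRPalpha (25 nM) preincubated 30 min RT with compound, then 6His-CD47 (12.5 nM) 30 min; Ni-NTA acceptor and streptavidin donor beads (10 ug/mL) 30 min, AlphaScreen read. PBS pH 7.4, 0.05% IGEPAL.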
# [7] = target: Parathyroid hormone/parathyroid hormone-related peptide receptor (Homo sapiens) (UniProt Q03431); test: qHTS for PTHR1 Agonists: Optimization Screen against the NCGC LOPAC library (AID 1347079);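 also: GloSensor cAMP luminescence in HEK-293 GP2 cells expressing human PTHR1 with IBMX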
# Method in brief: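 Compounds were tested across a qHTS titration. PTHR1-expressing GP2 cells report cAMP rises via GloSensor luminescence after 1 hr compound exposure at 37C with IBMX present.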
# T1 sequence (P78324 whole entry, looked up): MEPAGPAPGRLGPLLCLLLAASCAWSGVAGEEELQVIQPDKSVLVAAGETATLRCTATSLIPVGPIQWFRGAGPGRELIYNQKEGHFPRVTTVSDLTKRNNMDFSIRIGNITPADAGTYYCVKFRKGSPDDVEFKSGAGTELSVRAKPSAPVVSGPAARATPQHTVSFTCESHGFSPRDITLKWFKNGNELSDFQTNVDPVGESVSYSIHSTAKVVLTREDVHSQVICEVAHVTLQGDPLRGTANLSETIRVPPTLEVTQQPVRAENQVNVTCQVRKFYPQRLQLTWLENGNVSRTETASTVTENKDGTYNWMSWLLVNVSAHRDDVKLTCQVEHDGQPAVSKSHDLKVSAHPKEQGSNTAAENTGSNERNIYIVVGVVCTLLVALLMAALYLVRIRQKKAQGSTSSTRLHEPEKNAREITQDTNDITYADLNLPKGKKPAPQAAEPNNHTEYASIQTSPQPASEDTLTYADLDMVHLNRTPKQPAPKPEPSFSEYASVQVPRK
# T1 sequence (Q08722 whole entry, looked up): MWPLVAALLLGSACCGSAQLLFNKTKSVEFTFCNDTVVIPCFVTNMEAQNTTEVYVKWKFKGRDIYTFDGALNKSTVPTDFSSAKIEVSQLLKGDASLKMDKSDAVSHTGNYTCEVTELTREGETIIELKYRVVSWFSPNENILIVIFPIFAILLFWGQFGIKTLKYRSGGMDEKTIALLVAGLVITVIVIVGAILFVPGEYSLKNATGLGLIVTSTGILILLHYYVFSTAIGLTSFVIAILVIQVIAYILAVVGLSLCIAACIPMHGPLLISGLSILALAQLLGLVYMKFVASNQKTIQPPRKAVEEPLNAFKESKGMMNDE
# Parathyroid hormone/parathyroid hormone-related peptide receptor (Homo sapiens), sequence (Q03431 whole entry, looked up): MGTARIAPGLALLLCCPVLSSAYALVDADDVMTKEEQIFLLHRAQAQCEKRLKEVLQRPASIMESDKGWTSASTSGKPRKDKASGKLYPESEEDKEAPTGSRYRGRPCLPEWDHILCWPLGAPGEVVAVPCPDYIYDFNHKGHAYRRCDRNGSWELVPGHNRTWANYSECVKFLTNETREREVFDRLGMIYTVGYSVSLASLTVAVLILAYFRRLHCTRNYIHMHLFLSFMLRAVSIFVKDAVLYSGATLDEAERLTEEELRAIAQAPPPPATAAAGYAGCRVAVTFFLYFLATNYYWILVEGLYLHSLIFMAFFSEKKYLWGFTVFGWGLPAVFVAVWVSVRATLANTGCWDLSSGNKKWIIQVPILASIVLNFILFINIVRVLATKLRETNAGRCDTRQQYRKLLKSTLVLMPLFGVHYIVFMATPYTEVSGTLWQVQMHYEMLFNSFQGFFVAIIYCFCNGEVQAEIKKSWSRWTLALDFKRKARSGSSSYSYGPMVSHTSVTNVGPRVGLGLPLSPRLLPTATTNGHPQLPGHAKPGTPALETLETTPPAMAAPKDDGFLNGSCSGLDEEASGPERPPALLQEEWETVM
compound,measurement,setting,value
C[C@]12CCC3c4ccc(O)cc4CCC3C1CCC2=O (some centres undefined),Potency,[1],inactive
same,Potency,[2],inactive
same,Potency,[3],inactive
Clc1cc(Cl)cc(CNc2ncncc2-c2ccc3c(c2)OCO3)c1,Potency,[1],13.2 µM (active)
same,Potency,[2],18.7 µM (active)
same,Potency,[3],inactive
CCc1ccc(C=C2SC(=S)NC2=O)cc1,Potency,[1],inactive
same,Potency,[2],inactive
same,Potency,[3],inactive
CC(=O)N(C)C1(c2ccccc2)CCN(CCC[C@]2(c3ccc(Cl)c(Cl)c3)CCCN(C(=O)c3ccccc3)C2)CC1,Potency,[1],10.5 µM (active) and 13 µM (active)
same,Potency,[2],26.4 µM (active)
CC(C)(C)c1ccc(C(O)CCCN2CCC(C(O)(c3ccccc3)c3ccccc3)CC2)cc1 (centres undefined),Potency,[1],13 µM (active) and 18.4 µM (active)
same,Potency,[2],inactive
same,outcome,[4],inactive
same,outcome,[5],inactive
same,outcome,[6],inactive
same,outcome,[7],inactive
same,Potency,[3],inactive
Cc1ccccc1C(C(=O)NC1CCCCC1)N(C(=O)Cn1ccnc1C)c1cccc(F)c1 (centres undefined),Potency,[1],inactive
same,Potency,[2],inactive
same,Potency,[3],inactive
COc1cc(O)c2c(c1)C(=O)c1cc(C)cc(O)c1C2=O,Potency,[1],inactive
same,Potency,[2],inactive
same,Potency,[3],inactive
CC(C)(Cc1ccc2ccccc2c1)NC[C@@H](O)COc1cccc(Cl)c1C#N,Potency,[1],inactive
same,Potency,[2],inactive
same,Potency,[3],inactive
CC[C@]1(O)C[C@@H]2CN(CCc3c([nH]c4ccccc34)[C@@](C(=O)OC)(c3cc4c(cc3OC)N(C)[C@H]3[C@@](O)(C(=O)OC)[C@H](OC(C)=O)[C@]5(CC)C=CCN6CC[C@]43[C@@H]65)C2)C1,Potency,[1],5.8 µM (active) and 5.17 µM (active) and 1.16 µM (active)
same,Potency,[2],inactive
same,Potency,[3],118 nM (active) and 592 nM (active)
O=C(CCN1CCN(C(=O)OCc2cc(Cl)cc(Cl)c2)CC1)c1ccc2[nH]c(=O)oc2c1,Potency,[1],inactive
same,Potency,[2],inactive
same,Potency,[3],inactive
CCOc1ccc(Nc2nc(-c3c(C)nc4ccccn34)cs2)cc1,Potency,[1],1 nM (active) and 36.6 nM (active)
same,Potency,[2],inactive
same,Potency,[3],165 nM (active)
O=C(O)C=Cc1ccc(O)c(O)c1,Potency,[1],inactive
same,Potency,[2],inactive
same,Potency,[3],inactive
N[C@@]1(C(=O)O)CS(=O)(=O)[C@H]2[C@H](C(=O)O)[C@H]21,Potency,[1],inactive
same,Potency,[2],inactive
same,Potency,[3],inactive
O=C1NC(=O)C(=Cc2ccc3c(c2)OC(F)(F)O3)S1,Potency,[1],inactive
same,Potency,[2],inactive
same,Potency,[3],inactive
NC(CO)(CO)CCc1ccc(Sc2cccc(OCc3ccccc3)c2)cc1Cl,Potency,[1],20.9 µM (active)
same,Potency,[2],9.35 µM (active)
O=C1C(Cl)=C(NCCN2CCOCC2)C(=O)c2ncccc21,Potency,[1],20.9 µM (active)
same,Potency,[2],9.35 µM (active)
CN[C@@H](C)C(=O)N[C@H]1CN(C(=O)CC(C)C)CC[C@H]2CC[C@@H](C(=O)NC(c3ccccc3)c3ccccc3)N2C1=O,Potency,[1],inactive
same,Potency,[2],inactive
same,Potency,[3],inactive
OC[C@@H](O)[C@H](O)[C@H](O)[C@@H](O)CO,Potency,[1],inactive
same,Potency,[2],inactive
same,Potency,[3],inactive
CCC(CC)[C@H](NC(C)=O)[C@@H]1[C@H](O)[C@@H](C(=O)O)C[C@@H]1N=C(N)N,Potency,[1],inactive
same,Potency,[2],inactive
same,Potency,[3],inactive
C[C@@H](O)[C@H]1C(=O)N2C(C(=O)O)=C(S[C@@H]3CN[C@H](C(=O)N(C)C)C3)[C@H](C)[C@H]12,Potency,[1],inactive
same,Potency,[2],inactive
same,Potency,[3],inactive
COc1ccc(-c2coc3cc(O)ccc3c2=O)cc1,Potency,[1],inactive
same,Potency,[2],inactive
same,Potency,[3],inactive
COc1ccc2c(Oc3ccc(NC(=O)c4c(C)n(CC(C)(C)O)n(-c5ccccc5)c4=O)nc3)ccnc2c1,Potency,[1],inactive
same,Potency,[2],inactive
same,Potency,[3],inactive
NS(=O)(=O)c1ccc(NC2=CC(=O)c3ccccc3C2=O)cc1,Potency,[1],inactive
same,Potency,[2],inactive
O=C(Nc1ccccc1-c1cn2c(CN3CCNCC3)csc2n1)c1cnc2ccccc2n1,Potency,[1],26.4 µM (active)
same,Potency,[2],inactive
same,Potency,[3],inactive
CN(C)C1CCN(C(=O)c2ccc(NC(=O)Nc3nc(N4CCOCC4)nc(N4CCOCC4)n3)cc2)CC1,Potency,[1],14.8 µM (active)
same,Potency,[2],0.418 µM (active)
same,Potency,[3],65.8 nM (active)
Cn1cc(C=C2C(=O)Nc3cccnc32)c2ccccc21,Potency,[1],inactive
same,Potency,[2],inactive
same,Potency,[3],inactive
CC1(C)CCC(CN2CCN(c3ccc(C(=O)NS(=O)(=O)c4ccc(NCC5CCOCC5)c([N+](=O)[O-])c4)c(Oc4cnc5[nH]ccc5c4)c3)CC2)=C(c2ccc(Cl)cc2)C1,Potency,[1],inactive
same,Potency,[2],inactive
same,Potency,[3],inactive
CC(C(=O)O)c1ccc(-c2ccccc2)c(F)c1 (centres undefined),Potency,[1],inactive
same,Potency,[3],inactive
COc1cc(NC(=O)c2ccc(-c3ccc(Cl)cc3)o2)cc(OC)c1,Potency,[1],inactive
same,Potency,[2],inactive
same,Potency,[3],inactive
O=C(O)C(O)Cc1ccc(O)c(O)c1 (centres undefined),Potency,[1],inactive
same,Potency,[2],inactive
same,Potency,[3],inactive
CC=CC(=O)N(CC)c1ccccc1C,Potency,[1],inactive
same,Potency,[2],inactive
same,Potency,[3],inactive
O=c1cc(CN2CCOCC2)occ1OCCCCCSc1ccnc2cc(C(F)(F)F)ccc12,Potency,[1],10.3 µM (active)
same,Potency,[3],inactive
CC(C)C(=O)Nc1ncc(-c2cc(C(F)F)nn2-c2c(Cl)cccc2Cl)s1,Potency,[1],23.1 µM (active)
same,Potency,[2],13.2 µM (active)
same,Potency,[3],inactive
C[C@@H]1CCN(C(=O)CC#N)C[C@H]1N(C)c1ncnc2[nH]ccc12,Potency,[1],inactive
same,Potency,[3],inactive
